Experimental data published in PubChem BioAssay.
Active and inactive are the calls of the source. Unless noted, no rule for the calls is given here.

Experiments:
[1] = kinase inhibitors against Plasmodium liver-stage infection, cell-based, known kinase inhibitor set, luminescence, hepatoma host viability (AID 624392); details: Plasmodium liver stage in hepatoma cells, luciferase luminescence, concentration not given here; liver cell % of control: measured here: host liver cell viability; parasite % of control: stronger effect = lower value;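 also: infected cells incubated roughly two days before readout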
[2] = modulators of glucocorticoid suppression of NF-kB, cell-based, luciferase, IL-1B stimulus, dexamethasone (AID 624486); details: NF-kB luciferase reporter, IL-1B + dexamethasone, luminescence; percent of negative control (+Dex): actives lie on both sides, concentration not given here; z-score: measured here: IL-1B alone, no Dex;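 as to percent of negative control (+Dex): 100% = mean signal of vehicle control wells on the plate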
[3] = kinase inhibitors altering Pseudomonas killing of worms, whole organism (AID 651566);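 also: tested at 14 µM; sign flipped so higher z means a lower ratio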; details: C. elegans killed by P. aeruginosa, survival ratio
[4] = activators of macrophage pro-inflammatory response, cell-based, murine, luminescence (AID 652131); details: murine macrophage pro-inflammatory reporter, stronger effect = higher value
[5] = molecular target: Cellular tumor antigen p53 (Homo sapiens) (UniProt P04637); test: kinase inhibitors altering GFP-p53 stability in HPV16-positive cells, imaging, known kinase inhibitor set, EGFP/DsRed ratio (AID 1053116); details: stronger effect = higher value; EGFP object count: measured here: GFP-p53 positive objects count;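 also: cells exposed to compounds for 24 h at 37 °C before reading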
Sequence of Cellular tumor antigen p53 (Homo sapiens) (P04637 whole entry, looked up): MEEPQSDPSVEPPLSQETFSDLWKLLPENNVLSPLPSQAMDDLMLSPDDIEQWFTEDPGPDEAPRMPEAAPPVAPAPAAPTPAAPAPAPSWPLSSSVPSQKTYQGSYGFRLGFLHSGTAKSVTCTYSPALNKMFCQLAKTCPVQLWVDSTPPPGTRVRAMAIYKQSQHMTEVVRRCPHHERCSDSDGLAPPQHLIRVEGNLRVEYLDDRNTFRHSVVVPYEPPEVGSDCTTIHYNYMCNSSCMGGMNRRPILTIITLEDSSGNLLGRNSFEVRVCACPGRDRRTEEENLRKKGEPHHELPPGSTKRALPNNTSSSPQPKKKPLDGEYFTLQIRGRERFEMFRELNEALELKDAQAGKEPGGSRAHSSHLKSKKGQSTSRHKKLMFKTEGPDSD

[6] = IRF3 reporter activation in THP-1 macrophages, cell-based, PMA-stimulated THP-1, luminescence (AID 1053176); details: PMA-differentiated THP-1, IRF3 reporter luminescence; stronger effect = higher value
[7] = survival rescue of mitochondrial mutant cells in low glucose, primary screen, MELAS cybrids, Rieske KO mouse fibroblasts, CellTiter-Glo (AID 1508586;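 active = mean z-score across replicates of 1.96 or higher in either the MELAS or the Rieske mutant cell line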;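 also: z relative to plate mean and SD of compound and empty wells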)
[8] = MELAS cybrid survival, CellTiter-Glo 48 h, stronger effect = higher value
[9] = Rieske KO mouse fibroblast survival, CellTiter-Glo 72 h

Structure (SMILES) | liver cell % of control [1] [%] | parasite % of control [1] | percent of negative control (+Dex) [2] | z-score [2] | z-score [3] | z-score [4] | EGFP object count [5] | EGFP/DsRed ratio [5] | fraction signal [6] | z-score [7, 8] | z-score [7, 9]
CN1CCC(n2cnc(-c3ccc(F)cc3)c2-c2ccnc(Nc3ccccc3)n2)CC1 | 67.1 | 74.5% (inactive) | 101% (inactive) | -0.08 | 0.955 (inactive) | 0.813 (inactive) | 3 | 0.0706 (inactive) | 0.005 (inactive) | -0.528 (inactive) | -0.322
O=C1Nc2ccc(I)cc2/C1=C\c1cc(Br)c(O)c(Br)c1 | 86.2 | 77.5% (inactive) | 92% (inactive) | -0.355 | 1.3 (inactive) | 0.587 (inactive) | 1 | 0.0402 (inactive) | -0.0105 (inactive) | 0.405 (inactive) | -0.253
Cc1nn(C)c2cc(N(C)c3ccnc(Nc4cccc(S(N)(=O)=O)c4)n3)ccc12 | 71.5 | 67% (inactive) | 82% (inactive) | 0.54 | 0.53 (inactive) | 3.14 (inactive) | 2 | 0.0899 (inactive) | -0.0065 (inactive) | -0.638 (inactive) | 0.0293
O=C(Nc1n[nH]c2cc(-c3cc(F)ccc3F)ccc12)C1CC1 | 90.7 | 72.2% (inactive) | 81% (inactive) | -0.38 | -0.655 (inactive) | 0.317 (inactive) | 4 | 0.173 (inactive) | -0.0055 (inactive) | -0.186 (inactive) | -0.425
C[C@@H](Oc1cc(-n2cnc3ccc(OCC4CCN(C)CC4)cc32)sc1C(N)=O)c1ccccc1Cl | 73.4 | 117% (inactive) | 104% (inactive) | -0.185 | -0.885 (inactive) | -2.53 (inactive) | 7 | 0.174 (inactive) | -0.009 (inactive) | -0.19 (inactive) | 0.83
Fc1ccc(Nc2nccc(-c3c(-c4ccc(C(F)(F)F)cc4)nn4ncccc34)n2)cc1F | 121 | 125% (inactive) | 94.5% (inactive) | 0.25 | 0.135 (inactive) | -0.216 (inactive) | 5.5 | 0.0976 (inactive) | 0.008 (inactive) | -0.717 (inactive) | -0.174
COc1cccc(-n2ncc3c(N/N=C/c4ccc(C(=O)NCCN(C)C)cc4)ncnc32)c1 | 77.1 | 68.4% (inactive) | 104% (inactive) | 0.67 | -0.295 (inactive) | 0.961 (inactive) | 7 | 0.117 (inactive) | -0.0045 (inactive) | -0.557 (inactive) | 0.745
COc1ccccc1-c1cc(/C=C2\C(=O)Nc3ncc(Br)cc32)cc(Br)c1O | 102 | 116% (inactive) | 96% (inactive) | -0.115 | 0.69 (inactive) | -0.578 (inactive) | 1 | 0.142 (inactive) | 0.0015 (inactive) | -0.581 (inactive) | -0.341
COC(=O)c1cncc(/C=C/c2c(C)cc(O)cc2C)c1 | 108 | 131% (inactive) | 108% (inactive) | 1.96 | 0.295 (inactive) | -0.608 (inactive) | 4.5 | 0.286 (inactive) | -0.0065 (inactive) | 0.159 (inactive) | 0.14
COc1cc(/C=N/Nc2ncnc3c2cnn3Cc2ccccc2)ccc1O | 94.9 | 99.3% (inactive) | 85% (inactive) | -0.18 | -0.52 (inactive) | 1.23 (inactive) | 100 | 1.43 (active) | 0.0995 (inactive) | 1.43 (inactive) | 0.207
CNC(=O)c1cncc(/C=C/c2c(C)cccc2C)c1 | 106 | 86.6% (inactive) | 91.5% (inactive) | 0.11 | 0.025 (inactive) | -0.466 (inactive) | 4 | 0.149 (inactive) | 0.0135 (inactive) | 1.23 (inactive) | 0.0124
CCc1nccc2c1nc(-c1nonc1N)n2CC | 89.7 | 130% (inactive) | 67% (inactive) | -2.37 | -0.475 (inactive) | -0.569 (inactive) | 2.5 | 0.0232 (inactive) | 0.005 (inactive) | 0.0182 (inactive) | -0.326
CC1=C(C(=O)Nc2ccc3[nH]ncc3c2)C(c2ccc(Cl)c(Cl)c2)CC(=O)N1 (centres undefined) | 100 | 160% (inactive) | 83.5% (inactive) | -1.08 | -0.52 (inactive) | -0.714 (inactive) | 2 | 0.0149 (inactive) | -0.0025 (inactive) | -0.00134 (inactive) | -0.0171
Cc1cc(Cl)cc2c(N=Nc3ccc(S(N)(=O)=O)cc3)c(O)[nH]c12 | 94.4 | 139% (inactive) | 100% (inactive) | 0.945 | -0.145 (inactive) | -0.3 (inactive) | 2.5 | 0.092 (inactive) | -0.0045 (inactive) | 0.0201 (inactive) | -0.605
COc1cccc(-n2ncc3c(N/N=C/c4ccncc4)ncnc32)c1 | 106 | 21.2% (inactive) | 156% (active) | 0.175 | 0.485 (inactive) | 0.337 (inactive) | 14 | 0.38 (inactive) | 0.0245 (inactive) | -0.213 (inactive) | 0.531
Fc1cccc(COc2ccc(Nc3ncnc4cc(-c5ccc[nH]5)sc34)cc2Cl)c1 | 45.8 | 16.2% (inactive) | 66.5% (inactive) | -1.57 | 0.215 (inactive) | -0.371 (inactive) | 3 | 0.034 (inactive) | -0.0045 (inactive) | -0.761 (inactive) | -0.0837
CS(=O)(=O)CCNCc1ccc(-c2ccc3ncnc(Nc4ccc(OCc5cccc(F)c5)c(C(F)(F)F)c4)c3c2)o1 | 105 | 99.7% (inactive) | 106% (inactive) | 1.84 | 0.48 (inactive) | -0.873 (inactive) | 1 | 0.00783 (inactive) | -0.0125 (inactive) | -0.506 (inactive) | -0.463
CN(c1ccc(NC(=O)Nc2c(Cl)cccc2Cl)cc1)c1ccnc(Nc2cccc(CS(C)(=O)=O)c2)n1 | 108 | 130% (inactive) | 134% (inactive) | 3.88 | 0.545 (inactive) | 5.36 (inactive) | 4 | 0.171 (inactive) | 0.005 (inactive) | -0.649 (inactive) | -0.476
CC1=C(C(=O)Nc2ccc3[nH]ncc3c2)C(c2ccc3ccccc3c2)CC(=O)N1 (centres undefined) | 109 | 30% (inactive) | 79% (inactive) | -1.06 | -0.24 (inactive) | 0.091 (inactive) | 3 | 0.432 (inactive) | -0.014 (inactive) | 0.693 (inactive) | -0.221
Clc1ccc(-c2nn3ncccc3c2-c2ccnc(Nc3ccccc3)n2)cc1 | 149 | 29.7% (inactive) | 84% (inactive) | -0.705 | 0.79 (inactive) | 0.464 (inactive) | 4 | 0.304 (inactive) | -0.004 (inactive) | 0.298 (inactive) | -0.499
NC(=O)c1sc(-n2cnc3cc(C(F)(F)F)ccc32)cc1OCc1ccccc1Br | 109 | 113% (inactive) | 94.5% (inactive) | 0.595 | 0.64 (inactive) | -0.704 (inactive) | 10.5 | 0.407 (inactive) | -0.0005 (inactive) | 0.066 (inactive) | -0.5
Nc1nonc1-c1nc2cnccc2n1C1CCCCC1 | 69 | 61.4% (inactive) | 29.5% (active) | -7.08 | -0.155 (inactive) | -0.857 (inactive) | 3.5 | 0.0658 (inactive) | -0.002 (inactive) | -0.132 (inactive) | -0.207
COc1ccc2ncnc(Nc3ccc(OCc4ccccc4)cc3)c2c1 | 120 | 92.8% (inactive) | 88% (inactive) | -0.885 | 0.35 (inactive) | 1.39 (inactive) | 4 | 0.134 (inactive) | -0.023 (inactive) | -0.876 (inactive) | -0.262
COc1cc(Nc2ncc3c(C)nc(-c4cccc(Oc5ccccc5)c4)n3n2)cc(OC)c1OC | 92.5 | 147% (inactive) | 77% (inactive) | -1.34 | 0.075 (inactive) | -0.606 (inactive) | 8.5 | 0.0854 (inactive) | 0 (inactive) | 0.38 (inactive) | 0.0156
Nc1nccc(-c2c(-c3ccc(F)cc3)nn3cc(C(F)(F)F)ccc23)n1 | 111 | 130% (inactive) | 107% (inactive) | 1.32 | -0.745 (inactive) | -0.016 (inactive) | 5.5 | 0.148 (inactive) | -0.0075 (inactive) | -0.218 (inactive) | -0.148
COc1cc2c(cc1Nc1nc(N3CCc4ccccc43)c3cc[nH]c3n1)N(C(=O)CN(C)C)CC2 | 75 | 160% (inactive) | 104% (inactive) | 0.675 | 0.56 (inactive) | 0.168 (inactive) | 16.5 | 1.27 (inactive) | -0.0105 (inactive) | -0.598 | 2.39
Cc1ccc(O)cc1Nc1ccnc2ccc(S(C)(=O)=O)cc12 | 79.8 | 60.9% (inactive) | 60.5% (inactive) | -3.46 | 0.285 (inactive) | 0.671 (inactive) | 3 | 0.0595 (inactive) | -0.007 (inactive) | -0.116 | 3.87
COc1cccc(-n2ncc3c(N/N=C/c4ccc(C)cc4)ncnc32)c1 | 114 | 130% (inactive) | 105% (inactive) | 0.92 | -0.225 (inactive) | -0.468 (inactive) | 9.5 | 0.811 (inactive) | 0.0005 (inactive) | -0.521 (inactive) | 0.152
CC(C)c1ccc(-c2cc(C3CNNC3c3ccccn3)ccn2)cc1 (centres undefined) | 100 | 117% (inactive) | 95.5% (inactive) | 0.855 | 0.505 (inactive) | 0.704 (inactive) | 2 | 0.021 (inactive) | -0.0085 (inactive) | 0.0399 (inactive) | -0.129
